According to PubChem BioAssay AID504401 (The Scripps Research Institute Molecular Screening Center, 2011):
Unmarked numbers belong to inactive results. The rule behind the calls is not given here.

Tested on: Phorbol Ester
Assay: CYP450 and receptor off-target profile – biochemical, Ricerca HitProfilingScreen, selectivity assay for GPR7 antagonist project, late-stage follow-up (AID 504401)
Details: Ricerca radioligand binding and CYP450 panel, at 10 µM, active compounds read high

COc1ccc(Oc2c(Cl)cnn(-c3cc(C)cc(C)c3)c2=O)cc1 was tested. Which inhibition did it give?
The inhibition was -15%.
